In PubChem BioAssay (Tox21):
“And” between values parts separate entries of the source, which are not always exact repeats. Identical values can stand only once. A structure can be active in one record and inactive in another. The source made the active and inactive calls. Entries that show only a call come without a potency. Unless noted, the call rests on the fitted dose curve; in most records, active means well fitted curve in the direction sought with a large enough effect in the repeat runs; inconclusive means weak or mixed curves; inactive means no such curve, though single readings can be large; an effect the other way counts as inactive or inconclusive.

Key:
[1] = qHTS assay to identify small molecule antagonists of the glucocorticoid receptor (GR) signaling pathway - cell viability counter screen (AID 720693); settings: GR-bla HeLa viability, CellTiter-Glo luminescence, 18 h, with 5 nM dexamethasone present; series mostly up to 58.5 µM; further: nearly all actives have a fitted effect of over 55% in size
[2] = qHTS assay for identifying genotoxic compounds that show differential cytotoxicity against isogenic chicken DT40 cell lines with known DNA damage response pathways - wild type cell line (AID 743012); settings: DT40 wild type chicken cells viability, CellTiter-Glo, 40 h; series mostly up to 68.4 µM; further: nearly all actives have a fitted effect of over 60% in size; further: potency means the concentration at half of the fitted maximal effect
Procedure, shortened: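 Luminescent ATP viability signal (CellTiter-Glo, 30 min RT) recorded after wild type DT40 cells were incubated with compounds for 40 h at 37 C/5% CO2.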

[3] = qHTS assay for identifying genotoxic compounds that show differential cytotoxicity against isogenic chicken DT40 cell lines with known DNA damage response pathways - Rev3 mutant cell line (AID 743014); settings: chicken DT40 Rev3-/- viability, CellTiter-Glo, 40 h; series mostly up to 68.4 µM; further: nearly all actives have a fitted effect of over 55% in size; further: potency means the concentration at half of the fitted maximal effect
[4] = qHTS assay for identifying genotoxic compounds that show differential cytotoxicity against isogenic chicken DT40 cell lines with known DNA damage response pathways - Rad54/Ku70 mutant cell line (AID 743015); settings: DT40 Rad54/Ku70 mutant viability, CellTiter-Glo, 40 h; series mostly up to 66.8 µM; further: nearly all actives have a fitted effect of over 60% in size; further: potency means the concentration at half of the fitted maximal effect
[5] = qHTS assay to identify small molecule antagonists of the androgen receptor (AR) signaling pathway - cell viability counter screen (AID 743033; further: nearly all actives have a fitted effect of over 45% in size; further: potency means the concentration at half of the fitted maximal effect); settings: AR-bla HEK293 viability, CellTiter-Glo luminescence, 16 h; series mostly up to 58.5 µM
[6] = qHTS assay to identify small molecule antagonists of the androgen receptor (AR) signaling pathway using the MDA cell line - cell viability counter screen (AID 743041; further: nearly all actives have a fitted effect of over 45% in size); settings: MDA-kb2 viability, CellTiter-Fluor, 16 h, cells co-treated with R1881 androgen agonist; series mostly up to 70.3 µM
Procedure, shortened: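 Viability read by CellTiter-Fluor fluorescence in the same wells as the antagonist screen, added after 15.5 h of a 16 h, 37C exposure. Human breast carcinoma MDA-kb2 AR-luc cells, compounds co-dosed with agonist R1881.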

[7] = qHTS assay to identify small molecule antagonists of the thyroid receptor (TR) signaling pathway - cell viability counter screen (AID 743064); settings: GH3.TRE-Luc viability, CellTiter-Fluor, 24 h; series mostly up to 70.3 µM; further: nearly all actives have a fitted effect of over 50% in size; further: potency means the concentration at half of the fitted maximal effect
Procedure, shortened: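 Same-well viability check: GH3.TRE-Luc cells stimulated with 1 nM T3 alongside test compound for 23.5 h, followed by CellTiter-Fluor fluorescence.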

[8] = tested on: thyroid hormone receptor (rat, GH3 cells); experiment: qHTS assay to identify small molecule agonists of the thyroid receptor (TR) signaling pathway (AID 743066; calls by dose curve; further: potency means the concentration at half of the fitted maximal effect); settings: GH3.TRE-Luc cells, TR agonist luciferase, 24 h; series mostly up to 83.9 µM
[9] = qHTS assay to identify small molecule antagonists of the estrogen receptor alpha (ER-alpha) signaling pathway - cell viability counter screen (AID 743074; calls by dose curve;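 further: HEK293 cells carrying ER-alpha-UAS-bla reporter stimulated with 17beta-estradiol; nearly all actives have a fitted effect of over 45% in size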; further: potency means the concentration at half of the fitted maximal effect); settings: ERalpha-bla HEK293 viability, CellTiter-Glo luminescence, 18 h; series mostly up to 69.4 µM
[10] = qHTS assay to identify small molecule antagonists of the estrogen receptor alpha (ER-alpha) signaling pathway using the BG1 cell line - cell viability counter screen (AID 743081); settings: BG1Luc4E2 viability, CellTiter-Fluor, 22 h; series mostly up to 70.3 µM;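 further: compound given together with 17beta-estradiol as the ER stimulus; nearly all actives have a fitted effect of over 45% in size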; further: potency means the concentration at half of the fitted maximal effect
Aromatase (Homo sapiens) = Aromatase (Homo sapiens) (UniProt P11511); experiment: qHTS assay to identify aromatase inhibitors (AID 743083); settings: MCF-7 aro ERE, testosterone-driven ERE luciferase, 24 h; series mostly up to 70.3 µM; further: nearly all actives have a fitted effect of over 55% in size; further: potency means the concentration at half of the fitted maximal effect
[11] = qHTS assay to identify small molecule antagonists of the thyroid receptor (TR) signaling pathway (AID 743065); settings: GH3.TRE-Luc, T3-stimulated luciferase inhibition, 23.5 h; series mostly up to 70.3 µM; further: nearly all actives have a fitted effect of over 55% in size; further: potency means the concentration at half of the fitted maximal effect
Procedure, shortened: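 Antagonism measured as loss of luciferase signal in GH3 cells stably carrying a TRE-luciferase reporter, co-treated with compound and T3 (1 nM final) for 23.5 h at 37 C. Viability was read in the same well by CellTiter-Fluor.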

[12] = molecular target: Estrogen receptor (Homo sapiens) (UniProt P03372); experiment: qHTS assay to identify small molecule antagonists of the estrogen receptor alpha (ER-alpha) signaling pathway (AID 743069; active means well fitted curve in the direction sought with a large enough effect in the signal ratio in the repeat runs, not every such curve was filed as active; inconclusive means weak or mixed curves, or effect the other way; inactive means no such curve, though single readings can be large or run the other way; the % refers to the signal ratio; further: potency means the concentration at half of the fitted maximal effect); settings: HEK293 ER-alpha-UAS-bla, beta-lactamase ratio, antagonist mode; series mostly up to 69.4 µM
Procedure, shortened: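 Antagonist mode: compounds in DMSO were co-added with 17beta-estradiol to ER-alpha-bla HEK293 cells (2% charcoal-stripped serum) and left 18 h at 37C. Reporter inhibition was measured as FRET fluorescence after 2 h LiveBLAzer substrate at room temperature.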

[13] = molecular target: Estrogen receptor (Homo sapiens) (UniProt P03372); experiment: qHTS assay to identify small molecule agonists of the estrogen receptor alpha (ER-alpha) signaling pathway (AID 743075; calls by dose curve;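 further: HEK293 GripTite cells with ER-alpha and UAS-driven beta-lactamase reporter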; further: potency means the concentration at half of the fitted maximal effect); settings: HEK293 ER-alpha-UAS-bla, beta-lactamase FRET ratio, 18 h; series mostly up to 70.1 µM
[14] = molecular target: Estrogen receptor (Homo sapiens) (UniProt P03372); experiment: qHTS assay to identify small molecule agonists of the estrogen receptor alpha (ER-alpha) signaling pathway using the BG1 cell line (AID 743079); settings: BG1Luc4E2 cells, ERE-luciferase agonist, 22 h; series mostly up to 70.3 µM; further: nearly all actives have a fitted effect of over 20% in size; further: potency means the concentration at half of the fitted maximal effect
[15] = qHTS assay to identify small molecule antagonists of the estrogen receptor alpha (ER-alpha) signaling pathway using the BG1 cell line (AID 743080; calls by dose curve;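 further: BG1 cells stimulated with 17beta-estradiol alongside compound; nearly all actives have a fitted effect of over 25% in size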; further: potency means the concentration at half of the fitted maximal effect); settings: BG1Luc4E2 ERE-luciferase antagonist mode, luminescence; activity change, negative = inhibition: at 70.3 µM (top of the series)
Procedure, shortened: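 Luminescence from a 4×ERE-luciferase reporter in BG1-Luc-4E2 cells served as read-out. Cells, pre-cultured 5 days in stripped-serum phenol-red-free medium, were exposed to compound with 17beta-estradiol co-stimulation for 21.5 h at 37 C.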

[16] = molecular target: Androgen receptor (Homo sapiens) (UniProt P10275); experiment: qHTS assay to identify small molecule agonists of the androgen receptor (AR) signaling pathway using the MDA cell line (AID 743040; further: nearly all actives have a fitted effect of over 20% in size); settings: MDA-kb2 AR-luc cells, MMTV luciferase, 16 h, stronger effect = higher value; series mostly up to 70.3 µM
Procedure, shortened: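 Luciferase agonist assay: 16 h compound exposure at 37C without CO2 in MDA-kb2 AR-luc cells, whose MMTV promoter responds to both AR and GR. Luminescence measured after 30 min room-temperature incubation with ONE-Glo.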

[17] = molecular target: Androgen receptor (Homo sapiens) (UniProt P10275); experiment: qHTS assay to identify small molecule antagonists of the androgen receptor (AR) signaling pathway (AID 743035; active means well fitted inhibition curve with a large enough effect in the signal ratio in the repeat runs, not every such curve was filed as active; inconclusive means weak or mixed curves, or effect the other way; inactive means no such curve, though single readings can be large or run the other way; the % refers to the signal ratio); settings: HEK293 AR-UAS-bla, R1881-stimulated, beta-lactamase FRET, 16 h; series mostly up to 58.5 µM
Procedure, shortened: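 Quantitative HTS of the Tox21 10K library used HEK293 AR-UAS-bla cells stimulated with R1881 alongside compound for 16 h at 37C, followed by beta-lactamase FRET detection (LiveBLAzer B/G, 2 h, RT).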

[18] = molecular target: Androgen receptor (Homo sapiens) (UniProt P10275); experiment: qHTS assay to identify small molecule agonists of the androgen receptor (AR) signaling pathway (AID 743036; active means well fitted activation curve with a large enough effect in the signal ratio in the repeat runs, with a control signal flat, not every such curve was filed as active; inconclusive means weak or mixed curves, or effect the other way; inactive means no such curve, though single readings can be large or run the other way; the % refers to the signal ratio); settings: HEK293 AR-UAS-bla GripTite, beta-lactamase FRET ratio, 16 h; series mostly up to 62.4 µM
Procedure, shortened: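 Agonist activity was scored by beta-lactamase reporter fluorescence in stably transfected HEK293 cells exposed to compounds for 16 h at 37C and 5% CO2. Substrate loading took 2 h at room temperature.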

Sequence of Androgen receptor (Homo sapiens) (P10275 whole entry, looked up): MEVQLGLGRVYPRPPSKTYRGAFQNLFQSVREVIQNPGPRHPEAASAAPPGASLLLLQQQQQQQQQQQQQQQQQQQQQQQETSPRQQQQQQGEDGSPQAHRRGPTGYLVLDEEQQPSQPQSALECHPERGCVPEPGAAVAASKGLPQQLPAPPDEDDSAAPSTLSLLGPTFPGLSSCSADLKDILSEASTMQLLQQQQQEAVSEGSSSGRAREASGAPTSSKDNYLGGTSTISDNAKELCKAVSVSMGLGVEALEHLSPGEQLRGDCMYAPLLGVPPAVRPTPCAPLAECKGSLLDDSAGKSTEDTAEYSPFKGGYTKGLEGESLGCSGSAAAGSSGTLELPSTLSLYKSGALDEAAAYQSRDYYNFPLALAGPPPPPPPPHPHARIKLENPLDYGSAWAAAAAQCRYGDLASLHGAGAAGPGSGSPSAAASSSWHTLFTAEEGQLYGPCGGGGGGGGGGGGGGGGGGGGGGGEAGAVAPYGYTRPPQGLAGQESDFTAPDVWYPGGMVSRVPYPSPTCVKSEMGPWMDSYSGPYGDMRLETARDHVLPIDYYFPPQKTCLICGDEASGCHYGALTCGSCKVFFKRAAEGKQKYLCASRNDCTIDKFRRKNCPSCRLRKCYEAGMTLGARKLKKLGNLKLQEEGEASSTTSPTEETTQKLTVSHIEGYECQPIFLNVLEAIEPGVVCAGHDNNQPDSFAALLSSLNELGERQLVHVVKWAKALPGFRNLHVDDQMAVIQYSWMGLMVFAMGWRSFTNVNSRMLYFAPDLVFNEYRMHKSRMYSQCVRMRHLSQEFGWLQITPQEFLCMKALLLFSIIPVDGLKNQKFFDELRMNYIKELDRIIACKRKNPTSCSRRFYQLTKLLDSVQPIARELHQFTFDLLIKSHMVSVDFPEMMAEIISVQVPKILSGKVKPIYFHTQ
Sequence of Aromatase (Homo sapiens) (P11511 whole entry, looked up): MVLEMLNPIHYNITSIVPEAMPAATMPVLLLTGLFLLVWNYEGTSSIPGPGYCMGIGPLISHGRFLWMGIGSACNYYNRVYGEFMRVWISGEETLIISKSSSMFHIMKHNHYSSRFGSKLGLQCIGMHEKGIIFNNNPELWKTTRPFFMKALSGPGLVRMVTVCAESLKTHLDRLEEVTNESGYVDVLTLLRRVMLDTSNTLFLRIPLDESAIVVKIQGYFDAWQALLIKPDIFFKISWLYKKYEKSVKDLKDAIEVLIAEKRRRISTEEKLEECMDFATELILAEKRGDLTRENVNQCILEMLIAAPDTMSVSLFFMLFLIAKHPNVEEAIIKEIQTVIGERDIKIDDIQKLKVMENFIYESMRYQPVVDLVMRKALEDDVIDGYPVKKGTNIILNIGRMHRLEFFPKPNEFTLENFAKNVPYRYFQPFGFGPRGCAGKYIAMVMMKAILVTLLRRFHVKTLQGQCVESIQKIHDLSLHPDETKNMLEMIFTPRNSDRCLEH
Sequence of Estrogen receptor (Homo sapiens) (P03372 whole entry, looked up): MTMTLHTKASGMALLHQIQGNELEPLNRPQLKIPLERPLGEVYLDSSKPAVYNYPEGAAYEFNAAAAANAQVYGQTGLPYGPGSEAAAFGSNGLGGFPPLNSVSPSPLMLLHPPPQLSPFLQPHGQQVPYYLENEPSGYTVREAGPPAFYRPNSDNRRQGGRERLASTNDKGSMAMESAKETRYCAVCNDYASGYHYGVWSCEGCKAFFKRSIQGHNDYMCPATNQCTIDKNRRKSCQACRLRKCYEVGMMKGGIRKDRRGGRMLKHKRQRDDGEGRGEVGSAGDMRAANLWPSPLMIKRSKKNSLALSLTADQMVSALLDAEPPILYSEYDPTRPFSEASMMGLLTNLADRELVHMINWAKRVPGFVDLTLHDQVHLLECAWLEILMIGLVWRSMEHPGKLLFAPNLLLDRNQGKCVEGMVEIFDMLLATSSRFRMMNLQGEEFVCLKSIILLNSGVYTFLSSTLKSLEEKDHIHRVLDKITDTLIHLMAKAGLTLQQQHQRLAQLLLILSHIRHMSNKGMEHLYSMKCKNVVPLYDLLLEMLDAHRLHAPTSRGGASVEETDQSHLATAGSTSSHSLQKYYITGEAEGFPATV

| Structure (SMILES) | Potency [1] | Potency [2] | Potency [3] | Potency [4] | Potency [5] | Potency [6] | Potency [7] | Potency [8] | Potency [9] | Potency [10] | Potency (Aromatase (Homo sapiens)) | Potency [11] | Potency [12] | Potency [13] | Potency [14] | Potency [15] | outcome [16] | Potency [17] | outcome [18] |
| --- | --- | --- | --- | --- | --- | --- | --- | --- | --- | --- | --- | --- | --- | --- | --- | --- | --- | --- | --- |
| CC(=O)Nc1c(I)c(NC(C)=O)c(I)c(C(=O)O)c1I | inactive | inactive | inactive | inactive | inactive | inactive | inactive | inactive | inactive | inactive | – | – | – | – | – | – | – | – | – |
| O=C1O[C@H]([C@@H](O)CO)C(O)=C1O | inactive | inactive and 54.5 µM (active) | inactive and 21.7 µM (active) | inactive and 48.6 µM (active) | inactive | inactive | inactive | inactive and 34.3 µM (active) | inactive | inactive | inactive | – | – | – | – | – | – | – | – |
| CNNCc1ccc(C(=O)NC(C)C)cc1 | inactive | inactive | inactive | inactive | inactive | inactive | inactive | inactive | inactive | inactive | inactive | inactive | – | – | – | – | – | – | – |
| CC1(C)O[C@@H]2C[C@H]3[C@@H]4CCC5=CC(=O)C=C[C@]5(C)[C@@]4(F)[C@@H](O)C[C@]3(C)[C@]2(C(=O)CO)O1 | inactive | inactive | inactive | inactive | inactive | inactive | inactive | inactive | inactive | inactive | inactive | inactive | – | – | – | – | – | – | – |
| CN1CCc2cccc3c2[C@H]1Cc1ccc(O)c(O)c1-3 | inactive | 9.44 µM (active) and 15.5 µM (active) and 12.8 µM (active) | 11.9 µM (active) and 6.93 µM (active) and 9.09 µM (active) | 16.8 µM (active) and 12.3 µM (active) and 8.1 µM (active) | 55.5 µM (active) | inactive | 29.8 µM (active) and 49.1 µM (active) and 22.8 µM (active) | – | inactive | 69.3 µM (active) | 21.9 µM (active) and 11.4 µM (active) | – | inactive | inactive | – | – | – | – | – |
| O=c1[nH]cc(F)c(=O)[nH]1 | inactive | 21.1 µM (active) and 27.9 µM (active) | 50.4 µM (active) and 27.9 µM (active) | 21.1 µM (active) and 40 µM (active) and 17.6 µM (active) | inactive | inactive | 20.1 µM (active) | – | inactive | inactive | inactive | – | inactive | inactive | inactive | inactive | – | – | – |
| C/C=C/C=C/C(=O)O | inactive | inactive and 61.1 µM (active) | inactive | inactive and 61.1 µM (active) | inactive | inactive | inactive | inactive | inactive | inactive | inactive | inactive | – | – | – | – | – | – | – |
| CC(O)(P(=O)(O)O)P(=O)(O)O | inactive | inactive | inactive | inactive | inactive | inactive | inactive | inactive | inactive | inactive | inactive | – | – | – | – | – | – | – | – |
| O=c1[nH]cnc2c1ncn2[C@H]1CC[C@@H](CO)O1 | inactive | inactive | – | inactive and 61.1 µM (active) | inactive | inactive | inactive | inactive and 1.31 µM (active) | inactive | inactive | inactive | inactive | inactive | inactive | inactive | inactive | – | – | – |
| CN1[C@@H]2CC(OC(=O)[C@H](CO)c3ccccc3)C[C@H]1[C@@H]1O[C@@H]12 (stereo partly drawn) | inactive | – | – | – | inactive | inactive | inactive | inactive | inactive | inactive | – | – | inactive | inactive | inactive and 23.7 µM (active) and 48.6 µM (active) | inactive | – | – | – |
| CCN(Cc1c(F)cccc1Cl)c1c([N+](=O)[O-])cc(C(F)(F)F)cc1[N+](=O)[O-] | – | 30.6 µM (active) | 27.3 µM (active) | 24.3 µM (active) | – | inactive | inactive | inactive | inactive | inactive | 27.3 µM (active) | – | – | inactive | 21.7 µM (active) | inactive | – | – | – |
| CC(=O)C(=O)O | inactive | inactive | inactive | inactive | inactive | inactive | inactive | – | inactive | inactive | inactive | – | – | – | – | – | – | – | – |
| CC(C)c1c(C(=O)Nc2ccccc2)c(-c2ccccc2)c(-c2ccc(F)cc2)n1CC[C@@H](O)C[C@@H](O)CC(=O)O | inactive | – | – | – | inactive | inactive | inactive and 57.1 µM (active) | inactive | inactive | inactive | – | – | – | – | – | – | – | – | – |
| Nc1ccc(O)c([N+](=O)[O-])c1 | – | – | – | 65.6 µM (active) | inactive | – | 45.7 µM (active) | inactive | – | 34 µM (active) | inactive | inactive | – | inactive | inactive | inactive | – | – | – |
| COc1cccc(O)c1O | inactive | – | 25.3 µM (active) | – | – | inactive | inactive | inactive | inactive | – | 35.7 µM (active) | – | – | 50.7 µM [activator] (active) | inactive | inactive | inactive | – | – |
| NC(=O)n1c(O)c(C(=O)c2cccs2)c2cc(Cl)ccc21 | inactive | – | – | – | inactive | inactive | – | – | inactive | – | – | 29.8 µM (active) | 21.3 µM [inconclusive] (active) | inactive | – | 29.8 µM (active) | – | – | – |
| O=C1NS(=O)(=O)c2ccccc21 | inactive | inactive | inactive | inactive | inactive | inactive | inactive | – | inactive | inactive | inactive | – | – | – | – | – | – | – | – |
| CN(C)CCOC(c1ccccc1)c1ccccc1 | inactive | – | – | – | inactive | inactive | 26.6 µM (active) and 19.4 µM (active) | inactive | inactive and 9.52 µM (active) | inactive | – | 26.6 µM (active) and 48.6 µM (active) | inactive | inactive | inactive | inactive | inactive | inactive | inactive |
